Assay results reported in PubChem BioAssay AID2156 (Johns Hopkins Ion Channel Center, 2009).
Screen size: about 310,000 compounds; about 3,400 (1.1%) were called active. Shown is part of a subset that was picked to be rich in actives. A number with no mark means an inactive call.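 How the source made its calls: active means fluorescence ratio B-score at most minus 3 library SDs, with starting brightness B-score within 2 library SDs (cut at about -5.5 in these data); inactive means the rest, inconclusive results apart.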

Each compound was assayed against Potassium voltage-gated channel subfamily KQT member 2 (Rattus norvegicus) (UniProt O88943) (assay: rat KCNQ2 potassium channel inhibitors, primary screen, cell-based, CHO-K1, FluxOR thallium flux, B-score (AID 2156)). Conditions: 20 min, at 10 µM; hits give low values.
Sequence of Potassium voltage-gated channel subfamily KQT member 2 (Rattus norvegicus) (O88943 whole entry, looked up): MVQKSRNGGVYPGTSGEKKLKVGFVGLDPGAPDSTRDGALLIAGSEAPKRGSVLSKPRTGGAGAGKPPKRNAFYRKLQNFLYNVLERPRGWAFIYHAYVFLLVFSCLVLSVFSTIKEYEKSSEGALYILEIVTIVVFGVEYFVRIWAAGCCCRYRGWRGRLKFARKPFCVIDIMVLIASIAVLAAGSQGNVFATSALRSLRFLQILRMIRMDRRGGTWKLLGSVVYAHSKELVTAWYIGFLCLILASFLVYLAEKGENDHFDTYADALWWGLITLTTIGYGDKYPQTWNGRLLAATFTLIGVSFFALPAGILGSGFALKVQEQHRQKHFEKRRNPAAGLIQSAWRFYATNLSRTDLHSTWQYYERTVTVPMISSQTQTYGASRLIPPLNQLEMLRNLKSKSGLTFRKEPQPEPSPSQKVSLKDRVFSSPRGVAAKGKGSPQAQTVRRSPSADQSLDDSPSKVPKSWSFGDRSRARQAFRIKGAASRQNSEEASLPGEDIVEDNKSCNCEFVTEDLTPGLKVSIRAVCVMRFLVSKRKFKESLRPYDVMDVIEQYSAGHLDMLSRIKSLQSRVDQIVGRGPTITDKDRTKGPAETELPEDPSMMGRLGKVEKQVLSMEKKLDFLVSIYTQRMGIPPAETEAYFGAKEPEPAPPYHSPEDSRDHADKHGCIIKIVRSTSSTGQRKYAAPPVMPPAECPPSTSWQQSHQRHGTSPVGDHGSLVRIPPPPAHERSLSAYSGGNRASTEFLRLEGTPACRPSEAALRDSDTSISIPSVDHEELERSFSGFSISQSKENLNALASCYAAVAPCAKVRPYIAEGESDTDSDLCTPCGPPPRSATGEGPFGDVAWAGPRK

SMILES	B-score
OC(COc1cccc2ccccc12)CN1CCN(c2ccccn2)CC1 (stereo unspecified)	inactive
Cc1ccc(-c2csc(NC(=O)C3=COCCO3)n2)cc1C	-0.1
CCc1ccc(-c2cc(C(=O)NCc3ccco3)c3ccccc3n2)s1	-7.07 (active)
O=C(CN1CCCCCC1)N1c2ccccc2Sc2ccc(C(F)(F)F)cc21	-3.82
Cc1ccc(S(=O)(=O)N2CCN(C(=O)c3ccccc3-c3nc4ccccc4s3)CC2)c(C)c1	-0.72
CCC[C@@H]1C[C@@]1(CCC)[C@@H](NC(=O)c1ccccc1)c1ccc(C(=O)OC)cc1	-5.11
CCOc1ccc(NC(=O)CN(C)C(=O)c2c(C)noc2C)cc1OCC	-0.82
O=C(CCN1C(=O)C2CCCCC2C1=O)Nc1ccc(OC(F)F)cc1 (stereo unspecified)	-1.21
CC(C(=O)NCC1CCCCC1)N(C)Cc1cccc(Cl)c1 (stereo unspecified)	-6.94 (active)
CN(C)CCCN1C(=O)CSC1c1ccc([N+](=O)[O-])cc1 (stereo unspecified)	-0.19
CC1CCN(C(=O)COC(=O)c2cc(S(=O)(=O)N3CCOCC3)ccc2Cl)CC1	inactive
CC12CCC(=O)N1C(C(=O)Nc1ccc(F)c(F)c1F)CS2 (stereo unspecified)	inactive
CCc1ccc(OCC(=O)NCC(c2ccc(Cl)cc2)N2CCCCC2)cc1 (stereo unspecified)	-5.91 (active)
Cc1ccc(S(=O)(=O)N(C)C)cc1NC(=O)COC(=O)/C=C/c1cccs1	inactive
CCOC(=O)CSc1nnc(-c2ccco2)n1C	inactive
CC(=O)c1c(C)[nH]c(C(=O)N2CCN(S(=O)(=O)c3ccc(F)c(F)c3)CC2)c1C	inactive
O=C(Cc1cccc2ccccc12)NCCC1=CCCCC1	-0.18
CCOC(=O)N1CCN(C(=O)c2nn(-c3ccc(C)cc3)c(=O)c3c2c2ccccc2n3C)CC1	inactive
Cc1cc(NC(=O)CSC2=NS(=O)(=O)c3cc(Cl)ccc3N2)no1	-0.31
CCOn1c(SC(C)C)nc2ccccc2c1=O	-2.44
COC(=O)[C@H](C)[C@H]1C[C@]1(C)[C@H](NC(=O)OCc1ccccc1)c1ccccc1	-3.52
O=C(OCC1OC(Oc2ccc(O)cc2)C(O)C(O)C1O)c1ccccc1 (stereo unspecified)	-0.52
CN1CCN(C2Cc3ccc(Cl)cc3Sc3ccc(F)cc32)CC1 (stereo unspecified)	-4.84

SMILES	B-score
O=C(OCC(=O)N1CCCC1=O)c1cc(S(=O)(=O)N2CCOCC2)ccc1Cl	-0.84
CCN1CCN(c2c(Cl)cccc2NC(=O)c2ccc(Br)o2)CC1	-6.14 (active)
CCOc1ccc(S(=O)(=O)Nc2cccc(C(=O)NCC3(N4CCCCC4)CCCCC3)c2)cc1	-0.94
O=C(N/N=C/c1cc(Cl)cc([N+](=O)[O-])c1O)C(O)(c1ccccc1)c1ccccc1	-0.18
O=C(c1cc2cc(F)ccc2[nH]1)N1CCN(c2ccc(F)cc2)CC1	inactive
COc1ccccc1C(=O)Nc1ccc(Nc2ccccc2)cc1	inactive
COC(=O)c1sccc1NC(=O)c1cc(OC)c(OC)c(OC)c1	inactive
O=C1CC2(CCN(C(=O)COc3ccc(F)cc3)CC2)Oc2ccccc21	inactive
C=CCOc1ccc(/C=C/C(=O)OCC(=O)NCC2CCCO2)cc1 (stereo unspecified)	inactive
CCCCCCOc1ccc(OC(=O)c2cccnc2)cc1	inactive
Cc1ccc(C2=Nc3c(ccc4ccccc34)C(c3ccncc3)=NN2)cc1	-7.02 (active)
CC(=O)N1N=C(c2ccncc2)OC1(Cc1ccccc1)Cc1ccccc1	-7.53 (active)
CSc1ccccc1NC(=O)C(C)N1C(=O)c2ccccc2S1(=O)=O (stereo unspecified)	inactive
CCn1c(SC(C)C(=O)Nc2ccc(N3CCOCC3)cc2)nnc1-c1ccco1 (stereo unspecified)	inactive
CCOC(=O)c1c(NC(=S)NC)sc2c1CCCC2	inactive
CC1(C)Cc2ccccc2/C(=C/C(=O)c2ccccc2)N1	-5.67 (active)
COc1ccc(C)cc1NC(=O)Nc1ccccc1SC	inactive
CCOC(=O)CSc1nc2c(c(=O)n(C)c(=O)n2C)n1Cc1ccccc1F	inactive
CCN(CC)c1ccc(NC(=O)c2ccc(=O)[nH]c2)cc1S(=O)(=O)Nc1ccc(OC)cc1	-0.01
O=C(Nc1ccccc1Cl)/C(Cl)=C(\Cl)S(=O)c1ccccc1 (stereo unspecified)	-9.85 (active)
CCOc1ccc2ccccc2c1/C=N/NC(=O)c1c(C)cc(C)[nH]c1=O	-2
COc1cccc(NC(=O)CSc2nccn(-c3ccc4c(c3)OCCO4)c2=O)c1	-2.03
COc1ccc(Cl)cc1NC(=O)c1cccc(N2C(=O)C3CC=CCC3C2=O)c1 (stereo unspecified)	-0.4

SMILES	B-score
Cc1nc2ccccc2c(C)c1C(=O)c1ccc(F)cc1	-1.04
CSc1ccc(/C=C2\NC(=O)NC2=O)cc1	inactive
CCOc1cc(-c2nc3cc(C)ccn3c2NCC2CCCO2)ccc1O (stereo unspecified)	-5.56 (active)
CC(OC(=O)CCCc1c[nH]c2ccccc12)C(=O)Nc1ccc(S(N)(=O)=O)cc1 (stereo unspecified)	-1.39
CCOc1ccccc1-c1cc(C(=O)N2CCOCC2)c2ccccc2n1	inactive
CCOC(=O)c1c(NC(=O)CCC(=O)NCc2ccco2)sc2c1CCCC2	inactive
CCCOC1CCCN(C(=O)c2cc(COc3cncc(Cl)c3)on2)C1 (stereo unspecified)	-8.22 (active)
CSc1nc2ccccc2c(=O)n1Cc1ccc(F)cc1	inactive
COc1cccc(-c2cnc(OC(C)(C)C)nc2OC(C)(C)C)c1	-7.02 (active)
CC(=O)N(C1=C(Cl)C(=O)c2ccccc2C1=O)c1ccc(C(=O)O)cc1	-10.4 (active)
Cc1cc(C)n2nc(C(=O)OC(C)C(=O)c3cc(C)c(C)cc3C)nc2n1 (stereo unspecified)	inactive
COc1ccc(C(CNC(=O)c2ccc(NS(=O)(=O)c3ccc(F)c(C)c3)cc2)N(C)C)cc1 (stereo unspecified)	inactive
O=C(NC1CCCCC1)C1c2ccccc2C(=O)N1Cc1ccco1 (stereo unspecified)	inactive
O=C(Nc1cccc(Cl)c1N1CCOCC1)c1ccc2c(c1)OCCO2	-6.48 (active)
COc1ccc(C2=NOC(Cn3nc(C(=O)NCc4ccc5c(c4)OCO5)cc3-c3ccccc3)C2)cc1 (stereo unspecified)	-2.37
CCOC(=O)c1c(NC(=O)CSc2cn(CC)c3ccccc23)sc2c1CCC2	-7.2 (active)
COc1ccccc1NS(=O)(=O)c1ccc(C(=O)N2CCN(c3ccccc3O)CC2)cc1	inactive
CN(C1CCS(=O)(=O)C1)S(=O)(=O)c1ccc2ccccc2c1 (stereo unspecified)	-0.6
CCOC(=O)C1CCN(C(=O)Nc2cccc(OC)c2)CC1	-0.14
O=C(CN1C(=O)c2ccccc2C1=O)NCc1ccc(C(=O)O)cc1	-0.02
O=C(NCC(=O)N1CCCC(C(F)(F)F)C1)c1ccccc1F (stereo unspecified)	inactive
CCC/C=C(\CCC)C(NC(=O)Cc1ccccc1)c1ccc(C(=O)OC)cc1 (stereo unspecified)	-7.39 (active)
O=C1c2cccc(OCC(=O)N3N=C(c4cccs4)CC3c3ccc(F)cc3)c2CCN1Cc1ccccc1 (stereo unspecified)	-5.75 (active)

SMILES	B-score
O=C(Cc1ccccc1)N1N=C(c2ccncc2)CC1(O)C(F)(F)F (stereo unspecified)	inactive
CCOC(=O)N1CCN(C(=O)c2ccccc2SCC(=O)NCC2CCCCC2)CC1	inactive
Cc1ccc(Cc2nnc(SCC(=O)Nc3ccc(C)cc3C)[nH]c2=O)cc1	inactive
COc1ccc2c(c1)O/C(=C\c1ccccc1O)C2=O	-0.61
CC1=C(C(=O)Nc2ccccc2)C(c2ccco2)C(C#N)=C(SCC(N)=O)N1 (stereo unspecified)	inactive
Cc1ccc(NC(=O)CN(C)C(=O)Cn2nnc(-c3ccccc3)n2)cc1	inactive
O=C(NCCS(=O)(=O)N1CCN(c2ccc(F)cc2)CC1)c1ccc2c(c1)OCO2	inactive
CC(C)(C)n1nnnc1C(c1ccc(Cl)cc1)N1CCSCC1 (stereo unspecified)	inactive
c1cnc(N2CCN(c3ccc4ccccc4n3)CC2)nc1	-0.22
O=C(NCc1ccccc1)C(c1ccccc1)N(C(=O)c1csnn1)c1ccc(F)cc1 (stereo unspecified)	-1.89
COc1ccc(C(=O)c2c3ccc([N+](=O)[O-])cc3[n+]([O-])n2CCCN)cc1	-0.22
Cc1ccc(N2C(=O)C3CC3C2=O)cc1 (stereo unspecified)	inactive
O=C(Cc1ccc(S(=O)(=O)N2CCOCC2)s1)N1CCN(c2ccc(C(F)(F)F)cc2[N+](=O)[O-])CC1	inactive
C=CCn1c(SCc2csc(C)n2)nc2scc(-c3ccc(C)o3)c2c1=O	-5.75 (active)
COc1cnn(-c2ccc([N+](=O)[O-])cc2)c(=O)c1Cl	-0.13
CC(C)OCCCNc1ncnc2c1[nH]c1ccc(F)cc12	-0.41
Cc1ccc(SCC(=O)c2cc(C)c(OC(=S)N(C)C)c(C)c2)cc1	-7.36 (active)
CCOc1cc(C(C(=O)NCC2CCCO2)N(C(=O)Cn2nnc3ccccc32)c2cccc(OC)c2)ccc1O (stereo unspecified)	inactive
COc1ccc(-c2csc3ncnc(N4CCN(S(=O)(=O)c5cccc(F)c5)CC4)c23)cc1	-2.13
Cc1cc(NC(=O)C(C)N2C(=O)c3ccccc3S2(=O)=O)no1 (stereo unspecified)	-0.8
O=C(COc1ccccc1)Nc1ccc(F)cc1	-1.43
O=C(NN1CCOCC1)c1cccc(F)c1	inactive
